Assay results from PubChem BioAssay AID1508600 (Functional Genomics Laboratory (NCATS/FGL), 2020).
The whole screen tested about 53,000 sequences, of which about 3,700 (7%) were called active. Many of the other results were omitted from the sample, so actives are more common in it than they were. A number with no mark means an inactive call.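 The calls were made as follows: active = gene knockdowns whose robust z-score for IL-1 alpha signal is at least 2 or at most -2, so actives lie on both sides; inactive = the rest.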

Assay: Components of the Cytosolic LPS Sensing Pathway: Gene Identification via Genome-wide siRNA Screen;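 also: robust z of the log signal after scaling to non-targeting control siRNA wells of the plate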
Conditions: RAW264.7 macrophages, IL-1a HTRF, actives lie on both sides, screened at 100 nM (by protocol), cells primed 5 h with Pam3CSK4 first
Procedure, shortened: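 RAW264.7 mouse macrophages reverse-transfected with single siRNAs (100 nM final) for 48h, primed with Pam3CSK4 for 5 hours, then transfected with LipidA for 24 hour. Supernatant IL-1a read by HTRF; values normalized to negative-control median, log-transformed robust z-scores.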

Row | Sequence | z-score
1 | GGCAUCUGUUACCCAGAAUTT against Zfp384 | -1.92
2 | GGAAGAUGACAACUUAUCUTT against Abcc8 | -0.854
3 | GGUCUCACAAAAACAGUUCTT against Casq2 | -0.317
4 | GCAUCUGUGCCGAUUAAAATT against Asb15 | 1.32
5 | CCUGAUGCAACACAGGUCCTT against Zbtb26 | 0.352
6 | GGAGUAUAACUAUGGCUUCTT against Mvb12a | 0.689
7 | GGCUUUCACGCUUUGACAATT against Ap1m2 | 0.209
8 | GGUCACAAACAGAUUAAUUTT against Ahcy | -0.404
9 | CGUGGAGAUCAUCCACUCATT against Inf2 | -2.44 (active)
10 | GCUUGUGGAUUCGAUUUGGTT against Gtf3c5 | 0.485
11 | GGCCAUUUACUUGAAGAACTT against Lpin3 | -0.0508
12 | GCGACCGUAUUGUCACUUGTT against Arpc1a | -0.465
13 | GGACACGUUUCUGUGUUGUTT against Tspan32 | 0.304
14 | GGAGACAGAAAAUCAAGGCTT against Taf7 | -0.506
15 | GGUGUUUUCUGUGUAACCATT against Tlx1 | -0.843
16 | GGAGUCCUACGUCAAAGAATT against Pigz | -0.251
17 | GGAAGUCUGCCUGUUCUUGTT against Galnt10 | 0.744
18 | GGAGAAGGUCGAAAAGCCUTT against Rybp | -2.01 (active)
19 | GCAGAUCAGAAGAAAUUUGTT against Jmy | 1.22
20 | GCCGUUAGAAACAAAGUCGTT against Taf3 | -2.48 (active)
21 | GGAGGUCAGACCAGUUUACTT against Htr3b | 2.15 (active)
22 | GGUCAUCAACGUGCUAGAGTT against Nucb1 | -1.3

Row | Sequence | z-score
23 | GGCAUUGGCAUUUUUAUAGTT against 9530056K15Rik | -0.879
24 | GGUGUGUUUGCUAUUUCCATT against Olfr259 | 0.4
25 | GGCCAUCAGAGUCAACUGUTT against Immt | -0.285
26 | GGUGAAUUUCCUUCUACAUTT against Tas1r1 | -1.56
27 | GGUCUAAGUCUGAAUGGCCTT against Agrp | 0.539
28 | CCUGUAGGUGGAAUAAACATT against Awat2 | -2.28 (active)
29 | GGGUCAUGUUUUUAAGAAGTT against Frrs1 | -1.28
30 | GGAGGAACCCUCAUUUUAGTT against Prxl2c | -0.897
31 | GGAUGAGUUGUCAUUGAUATT against Nck1 | 0.998
32 | GGGAUAGCUGUCACCUUCUTT against Rad9a | -0.742
33 | CCAUAGACUAUUAUCCUUATT against Uhrf1bp1l | -0.282
34 | GGAAAAACGUGGUGAACUATT against Zeb2 | 0.7
35 | GGUUCAACAUGAAAAUGAUTT against Lingo2 | -0.251
36 | GGACCCAGCUCCUGUACAUTT against Ypel3 | 2.31 (active)
37 | GGUCACGGAGAAACUAAAGTT against Ppme1 | 0.703
38 | GGUGACAUUUGAAAAUGUCTT against Slc25a12 | 0.411
39 | GGAAAUAUUGAUGCUGCUGTT against Ttc39a | 1.09
40 | GGAGCUGAGCAGUGAUGAATT against Snx29 | -2.08 (active)
41 | GGCAUCUCUUUGCUUGAAUTT against Lalba | -0.86
42 | GGUGGAAUGAGGAAACAACTT against Cck | -0.945
43 | GCUCCAUUAUGCCAGACUATT against Madcam1 | 0.8
44 | CGGAGUUCAGCAUUUACCCTT against Shld2 | 0.428

Row | Sequence | z-score
45 | GGAGAUCUUAGCAAAGUAUTT against Degs1 | 2.41 (active)
46 | GGCAUAGGACUAGAAGCAGTT against Rsrc2 | -1.54
47 | GGAUAAUGAUGUGAAAGGCTT against Mrps30 | 0.984
48 | GCUCCUACAAAACAUCCGATT against A130079P16Rik | -2.12 (active)
49 | GCAUGAUUACCAGAACCACTT against Fcgr2b | 0.225
50 | GGUAGUGUCUAACUUCUGGTT against Zkscan17 | 2.13 (active)
51 | AGGGCACAAAAGGUGACAATT against Rph3al | -0.887
52 | GCUCGAGAUCGAAACAUACTT against Tmed5 | -1.13
53 | GGCUUUUAUAGCUAAGGUUTT against Spc25 | -2.18 (active)
54 | GGAUUUUGAAUUAUGGGAUTT against Relch | -0.0955
55 | GGUGUUCUUUGACAGUGCCTT against Atp5d | 0.107
56 | GGCAGCAAAGUCAAGAUGUTT against Msgn1 | -1.82
57 | CCAACCUAUAAGUUAAUGATT against Mrps22 | -0.735
58 | GGUGUCUCUGAAUGAUGGCTT against 1810009J06Rik | 0.499
59 | GGACUACAUCAACCUGGAUTT against Mlf2 | 0.25
60 | GGCGAGUCUACGUGACACUTT against Arrb1 | 0.701
61 | GAGCAAUGAGCAGAGAUUCTT against H2-D4 | 1.93
62 | GGCUAUUGUACAACUUAUATT against Pafah1b2 | 2.1 (active)
63 | GGACGAGAAUCAAGAGCAGTT against Cdkn1c | -0.0249
64 | GCAUGUACCCUCUUUGUAGTT against Gjb6 | -0.954
65 | GCUCAAAGGACCUCUGAGCTT against Slc29a2 | -1.28
66 | GGAGGGAUCUAAGGAACAGTT against Fgf8 | 0.263

Row | Sequence | z-score
67 | UGCCUGUAAACCAACAAGGTT against Prb1 | -2.04 (active)
68 | GCAGUCUUUUGGAUAGGUUTT against Ccni | 0.86
69 | GGAGGAGACUCAGCAGAUUTT against Gzmn | 2.29 (active)
70 | GGAGGGAGCAGAUUGAAACTT against Eri2 | -0.281
71 | GGAAAUAUUUUCUCAGCAATT against Pcdhga1 | 1.52
72 | GGCACAGAGAACAAUACUUTT against Npy5r | -0.128
73 | GCCAAAGUAGUUGAACCUUTT against Cibar1 | -0.48
74 | CCGUGAUCCCUUUUCACCATT against 6030445D17Rik | -2.26 (active)
75 | GGUUUGAAUCAAAUUGUACTT against Hyou1 | -1.12
76 | GGGUAUUGCUGGACAACGUTT against Col1a1 | 3.85 (active)
77 | GGAAUGAAGUCUGUCUUCGTT against Zdhhc7 | 0.648
78 | GGGAUCAACAUUUACCGAATT against Ablim1 | 0.596
79 | GGGACUGGCAGAUCUUAUCTT against Gtpbp3 | 0.817
80 | CCUGCCAUAGUUAGUUUUUTT against Khdc1a | 7.91 (active)
81 | GGGACAAAAGCAAUCAAACTT against H2-M11 | 2.06 (active)
82 | GGAAGAAGAUAAAGAGCGGTT against Nrgn | -0.708
83 | GCAGAAGUUCAUUUUCCUATT against Olfr145 | 0.969
84 | GCGGCGAUACUUCUACUUGTT against Grk2 | -0.584
85 | CGAGAAGUACAAAAGGGAGTT against Ccdc103 | -0.768
86 | GUCUUGCGUGACAACAUCCTT against H4c14 | 0.718
87 | GGGAAAAUUCCAGAAUCGCTT against Musk | 0.315
88 | GCCACCGAACCUAUAAAGCTT against Scd4 | 0.265

Row | Sequence | z-score
89 | GGAGAAAGACAACUUCCUATT against Clec7a | 0.239
90 | CCAAGCUACCAGGGUUUUUTT against Abcb9 | 2.1 (active)
91 | CCAACUCGGCUGUUUUUUATT against F11r | 0.149
92 | GGCAGAUUACUCUGAAUGATT against Prdx4 | 0.326
93 | GGUCGACUUAAGAUAAUAATT against Itgb6 | -0.294
94 | GGACCUGCCAAAAGUUGUGTT against Uqcrc1 | -1.16
95 | CGGUUUCUUACCAGCAAUUTT against Mgmt | -0.237
96 | GCACAAUAAUAAUGACACUTT against AI597479 | 2.76 (active)
97 | CCAGUCUUAUCUGUAGAAGTT against Obox1 | -1.69
98 | GCCAGUCAUGCCUAUUUUCTT against Zmym6 | -0.528
99 | GCUUCAAGCCAUCCGAAUATT against Cfap36 | 0.886
100 | GCUAGUCUUAUGGACCAGATT against Eaf2 | -0.764
101 | GGCAACACACUGUCAUUUCTT against Il9 | -1.06
102 | GCUGAGACUUCGAGCCUAUTT against Polr2c | -0.976
103 | GGGAUUCGAAGGACAAUAGTT against Vmn1r211 | -2.07 (active)
104 | GGGAGCUCCAUUUAAAUUATT against Cnot6 | -0.516
105 | GGAUUCGAGUGGUAACAAGTT against Nmral1 | 0.617
106 | GGUAUCUACCAGUACGAGATT against Izumo4 | -1.59
107 | GGGAGCCAAAGUGAGAUUUTT against Azin2 | 0.736
108 | GGACGGAGGAUUCUGAAACTT against Prepl | 2.42 (active)
109 | GGUCCAGAAGCAGAUGCUUTT against Zdhhc15 | -0.174
